4-MU autofl: compounds fluorescent in 4-MU spectral region. compound autofluorescence, 340/450 nm, 4-MU equivalents; stronger effect = higher value. max dye-equivalent concentration, M. hit rate 11% among 59,000. AID 589; in the data active = max dye-equivalent concentration above about 10 nM; inconclusive = mostly about 1.1 nM to 9.6 nM
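Intrinsic fluorescence at 340/450 nm (ex/em) was read after 15 min at room temperature in pH 8.0, 100 mM Tris. Each compound concentration expressed as 4-MU-equivalent concentration from a six-point 4-MU standard series on each plate.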
CRE Fsk mod: modulators of forskolin-stimulated CRE signaling in CHO cells. CHO CRE-bla reporter (cAMP response element driving beta-lactamase), forskolin EC10, beta-lactamase ratio. hit rate 2.5% among 71,000. AID 662. Potency, µM (doses to about 38.2 µM), for the others: at the highest dose activity change, negative = inhibition, usual class: activators; active = well fitted activation curve with a large enough effect in the signal ratio, with a control signal flat, not every such curve was filed as active; inconclusive = small, poorly fitted or top-dose-only effect, or effect the other way, or a change in a side signal; the % refers to the signal ratio; note: potency is the fitted concentration of half-maximal effect; % of control where 0% means no effect
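Cells were plated overnight at 37 °C, exposed to compound titrations plus EC10 NKH 477 for 3 h, then given CCF4 dye for 2 h at room temperature. Blue/green (460/530 nm) ratio was converted to %Activity and AC50 values calculated.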
HSD17B inhib: inhibitors of human HSD17B10 dehydrogenase; Q99714; recombinant HSD17B10, NADH fluorescence kinetic; Potency, µM (top dose mostly 57.1 µM), without a hit: top-dose activity change, negative = inhibition, hits mostly inhibitors; hit rate 7.6% among 75,000; AID 893;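 note: the protocol describes HADH2 (HSD17B10) and not the HSD17B4 of the title; potency is the fitted concentration of half-maximal effect; % is set by controls: 0 for no effect and ±100 for the full control effect; nearly all actives have a fitted effect of over 70% in size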
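20 nM HADH2, pH 9.0 Tris/Tween; cpd preinc 15 min RT; start w/ 1 mM NAD+ + 90 uM b-hydroxybutyryl-CoA; kinetic fluor ex360/em450 q30s x 4 min; delta last-first.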
AID923: qHTS Assay for Allosteric/Competitive Inhibitors of Caspase-1: Spectroscopic Profiling in AFC Spectral Region; compound fluorescence, AFC spectral region (405/520 nm); Potency, µM (titrated, usually from 57.5 µM), for the others: at the top dose fluorescence increase, hits mostly activators; AID 923, 2007; hit rate 1.1% among 75,000; note: potency is the fitted concentration of half-maximal effect; 0% is about no effect
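Titrations up to 57 uM read every 20 sec for 3 min (405/520 nm) with 50 nM caspase 1 and 5 uM Ac-WEHD-AFC, pH 7.5 HEPES buffer. Fluorescence-vs-time intercept gave baseline, scaled against on-plate AFC standard.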
HADH2 inhib: inhibitors of human HADH2 dehydrogenase; hit rate 3.4% among 73,000; Q99714; recombinant HADH2, NADH fluorescence, beta-hydroxybutyryl-CoA; Potency, µM (doses to about 57.1 µM), without a hit: at the top dose activity change, negative = inhibition, most hits filed as inhibitors; note: potency is the fitted concentration of half-maximal effect; % is set by controls: 0 for no effect and ±100 for the full control effect; nearly all actives have a fitted effect of over 60% in size
Target sequence (Q99714 whole entry, looked up, one chain of several): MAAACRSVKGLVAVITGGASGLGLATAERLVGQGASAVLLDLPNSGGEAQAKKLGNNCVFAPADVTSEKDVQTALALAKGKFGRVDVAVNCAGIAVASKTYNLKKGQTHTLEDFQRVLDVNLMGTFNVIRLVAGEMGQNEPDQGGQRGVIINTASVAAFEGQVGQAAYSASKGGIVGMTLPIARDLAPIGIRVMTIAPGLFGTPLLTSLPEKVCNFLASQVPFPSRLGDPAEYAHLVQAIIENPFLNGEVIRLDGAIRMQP
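Buffer 100 mM Tris-HCl pH 9.0/0.01% Tween-20; HADH2 20 nM; NAD+ 1 mM; beta-hydroxybutyryl-CoA 90 uM (all final). 15 min cpd preincubation, RT.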
A350 autofl: compounds fluorescent in Alexa 350 spectral region. max dye-equivalent concentration, M. hit rate 11% among 59,000. Compound autofluorescence, 340/450 nm, Alexa 350 dye-equivalents; stronger effect = higher value; in the data active = max dye-equivalent concentration above about 10 nM; inconclusive = mostly about 1.1 nM to 9.6 nM
* = called active by the depositor; [ ] = remark or other dose. Compounds with a hit are over-represented: about 14% of the library has one in this group of screens. Unless noted, calls come from the whole dose curve; as a rule, active = well fitted curve in the direction sought with a large enough effect; inconclusive = small, poorly fitted or top-dose-only effect, or another doubt; inactive = no such curve, though single readings can be large; an effect the other way counts as inactive or inconclusive.

Screening CCOC(=O)c1cc(-c2cccs2)nc2onc(C)c12 returned 4-MU autofl 1.4e-06M*, CRE Fsk mod inconclusive, AID923 11%, HADH2 inhib inactive and A350 autofl 1.7e-06M*.
Screening CCN(CC)CCN1C(=O)C(=O)/C(=C(/O)c2c(C)[nH]c(C(=O)OC)c2C)C1c1ccco1 (configuration not stated) returned 4-MU autofl inactive and A350 autofl inactive.
For CC1(C)C(OC(=O)CCC(=O)O)CC[C@]2(C)C1CC[C@@]1(C)C2C(=O)C=C2[C@@H]3C[C@@](C)(C(=O)O)CC[C@]3(C)CCC21C (some centres not stated) the results were HSD17B inhib inconclusive and AID923 1%.
Cc1cc(N2CCOCC2)nc2ccc(Cc3ccc4nc(N5CCOCC5)cc(C)c4c3)cc12 was read as 4-MU autofl 2.7e-08M*, CRE Fsk mod 9%[7.6 µM], HSD17B inhib -8%[11.4 µM], AID923 -1%[11.5 µM], HADH2 inhib -2%[11.4 µM] and A350 autofl 2.9e-08M*.
Screening O=C(O)CCC(=O)Nc1ccc(N2CCCCCC2)cc1 returned 4-MU autofl 1.2e-08M*, CRE Fsk mod 2%, HSD17B inhib 6%, AID923 2%, HADH2 inhib -23% and A350 autofl 1.3e-08M*.
Screening N#Cc1ccc2ccn(CC(=O)NC3CCCCCC3)c2c1 returned 4-MU autofl inactive, CRE Fsk mod -1%, HSD17B inhib 32µM*, AID923 2%, HADH2 inhib -9% and A350 autofl inactive.
COC(=O)CCP(=O)(O)Cc1ccccc1CP(=O)(O)CCC(=O)OC was read as 4-MU autofl 3.5e-08M*, CRE Fsk mod inconclusive, HSD17B inhib 13%, AID923 3%, HADH2 inhib 4% and A350 autofl 3.5e-08M*.
CO[C@@H]1COC(=O)[C@H](C)NC(=O)[C@@H](C)COC(=O)[C@H](C)NC(=O)C/C=C\[C@H]1C was read as HSD17B inhib 1%[11.4 µM], AID923 0%[11.5 µM] and HADH2 inhib -1%[11.4 µM].
Screening COc1ccc(CCN2C(=O)CC(C(N)=O)SC2=Nc2ccccc2)cc1OC (configuration not stated) returned 4-MU autofl 1.8e-08M*, CRE Fsk mod 8%, HSD17B inhib -4%, AID923 -1%, HADH2 inhib 13% and A350 autofl 1.5e-08M*.
`CCOc1ccc2[nH]c(=O)c(CN(CC3COCCO3)C(=O)c3ccco3)cc2c1` (configuration not stated) gave 4-MU autofl 3.9e-07M*, CRE Fsk mod 1%, HSD17B inhib 16µM*, AID923 -3%, HADH2 inhib -30% and A350 autofl 6.3e-07M*.
Screening CCOC(=O)c1ccc2[nH]c(C)cc(=O)c2c1 returned CRE Fsk mod 1%, HSD17B inhib inconclusive, AID923 3% and HADH2 inhib 32µM*.
CC(C)C[C@@H](CC(=O)N[C@@H](CCC(=O)O)CC(=O)O)NC(=O)[C@@H]1CCCC[C@H]1NC(=O)C[C@@H](NC(=O)C[C@H](Cc1c[nH]c2ccccc12)NC(=O)[C@@H]1CNCC[C@H]1N)C(C)C was read as CRE Fsk mod -13% and HADH2 inhib 11%.
`C[N+](C)(C)CCN[N@@+]1(C)CCCc2ccccc21` gave 4-MU autofl inactive, CRE Fsk mod -6%[7.6 µM], HSD17B inhib -16%[11.4 µM], AID923 -2%[11.5 µM], HADH2 inhib -3%[11.4 µM] and A350 autofl inactive.
O=C(Cc1ccc(S(=O)(=O)N2CCCC2)s1)Nc1nc2c(s1)CCCC2 was read as 4-MU autofl inactive, CRE Fsk mod -9%, HSD17B inhib inconclusive, AID923 5%, HADH2 inhib 16µM* and A350 autofl inactive.
`CCCc1cc(=O)n2[nH]c(C)cc2n1` gave 4-MU autofl inactive, CRE Fsk mod -2%, HSD17B inhib 25µM*, AID923 1%, HADH2 inhib 14% and A350 autofl inactive.

Source: PubChem BioAssay
